This passage reports max activity results from PubChem BioAssay AID1259418 (Broad Institute, 2018).

Among all 3,400 compounds or so, about 840 (25%) were called active. About 11% were inconclusive and are not listed. A selection follows. Results with a measured potency or affinity are listed apart. Unmarked numbers belong to inactive results.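 Rule for the calls: active = fitted half-maximal concentration of signal decrease at or below twice the sample's top tested concentration; inconclusive = flat curve between -70 and -30 percent, or poor fit; inactive = flat within 30 percent, signal rise, or potency above limit.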

This experiment in a line: T. gondii growth inhibition with IFN-gamma, dose response, cell-based, ME49Luc, HeLa, luciferase, 72 h (AID 1259418). The conditions noted are these: T. gondii ME49Luc in IFN-y HeLa, active compounds read low, -100% = high-dose IFN-γ control wells; at 19.5 µM unless noted.
For `CCN1Cc2c(C(=O)Nc3ccc(C)cc3)ncn2-c2ccccc2S1(=O)=O`, the max activity was 5.65%. Turning to `CC(C)n1c(C(=O)Nc2cccc(F)c2)nc2c1CCN(Cc1ccccc1)C2`, the max activity is 12.5%. `CN1[C@H](CO)[C@@H]2c3ccccc3N(C(=O)C3CCCCC3)C[C@@H]21`: the max activity is 65.5%.

As for `COc1ccc(CC(=O)N2CCC3(CC2)Nc2ccc(C)c(C)c2-n2cccc23)cc1OC`, the max activity was 11.1% [at 0.68 µM].

Turning to `Cc1ccc(C)c(-c2coc(-c3ccc(NC(=O)Nc4ccccc4)cc3)n2)c1`, the max activity was 17.8% [at 0.16 µM]. Consider `CCOCC1CC2(CCN(C(=O)COc3ccc(C)cc3)CC2)CO1` (stereo unspecified), for which the max activity is 14.2%. In the case of `O=C(CC1N=C2c3ccccc3N=C(SCc3cc(=O)n4cc(Cl)ccc4n3)N2C1=O)NC1CCCCC1` (stereo unspecified), the max activity was 36.6% [at 10 µM]. For the compound `FC(F)(F)c1cccc(N2CCN(c3nc(-c4ccc(Cl)cc4)nc4ccccc34)CC2)c1`, the max activity is -11.2% [at 0.16 µM]. Turning to `Cc1oc(-c2cccc(Cl)c2)nc1CN1CCN(C(=O)Nc2cccc(Cl)c2)CC1`, the max activity is 10.8% [at 0.35 µM]. Regarding `Cc1cccc(NC(=O)N2CCN(Cc3nc(-c4cccc(Cl)c4)oc3C)CC2)c1`, the max activity is 12.6%. Consider `Cc1ccc(Cl)cc1NC(=O)N1CCN(Cc2nc(-c3cccc(Cl)c3)oc2C)CC1`, for which the max activity is 11.1% [at 10 µM].

Take `CCc1ccccc1NC(=O)N1CCN(Cc2nc(-c3cccc(Cl)c3)oc2C)CC1`: the max activity was 17.6% [at 10 µM]. Consider `CCc1nc(OCC(=O)Nc2cc(C)ccc2C)c2ccccc2n1`, for which the max activity is 10.4% [at 2.6 µM].

Take `Cc1ccc(CC(=O)N2CCC3(CC2)Nc2cc(F)ccc2-n2cccc23)cc1`: the max activity was -4.79% [at 0.35 µM]. Turning to `COc1ccc2c(c1)NC1(CCN(C(=O)c3ccccc3F)CC1)c1cccn1-2`, the max activity is 8.8% [at 5 µM]. In the case of `CC(C)NC(=O)N1CC[C@@H]2[C@@H](CO)N(C)c3ccc(-c4ccc(F)cc4)cc3[C@@H]21`, the max activity was 26.2% [at 5 µM]. For the compound `CC(C)NC(=O)N1CC[C@@H]2[C@H]1c1cc(-c3ccc(F)cc3)ccc1N(C)[C@H]2CO`, the max activity was -31.5%.

On to `CN1c2ccc(C#Cc3cccnc3)cc2[C@@H]2[C@@H](CCN2C(=O)c2cccc(F)c2)[C@H]1CO`, for which the max activity was 11.4%. In the case of `Fc1ccc(N2CCN(c3nc(-c4ccc(Cl)cc4)nc4ccccc34)CC2)cc1`, the max activity is 8.24%. As for `CCCCC(=O)Nc1ccc(-c2nc(-c3ccc(C)cc3C)co2)cc1`, the max activity was 37.3% [at 10 µM]. Turning to `O=S(=O)(c1cccs1)N1CCC2(CC1)NCCN=C2NCc1ccccc1Cl`, the max activity is -8.05% [at 1.35 µM].

As to `Cc1ccc(S(=O)(=O)N2CCC3(CC2)NCCN=C3NCc2ccccc2F)c(C)c1`, the max activity is -12.4%. For `O=C(NCCc1csc(-c2ccccc2)n1)[C@H]1CCCN1C(=O)Cc1ccc(F)cc1` the value was -17.3% [at 0.16 µM]; for `CCc1nc(OCC(=O)Nc2ccc(C)cc2C)c2ccccc2n1`, 12.9% [at 10 µM]. Under `Cc1cc(C)cc(NC(=O)Nc2ccc(-c3nc(-c4ccccc4)co3)cc2)c1` stands 19.9% [at 1.35 µM]. Under `Cc1ccc(-c2nc(Cn3nnc(-c4nc(-c5ccc(OC(C)C)cc5)no4)c3C)c(C)o2)cc1` stands 12.6% [at 0.16 µM]; under `Cc1cc(C)cc(NC(=O)N2CCN(Cc3nc(-c4ccccc4C)oc3C)CC2)c1`, 8.24% [at 1.35 µM]; under `Cc1ccc(Cl)cc1NC(=O)Nc1ccc(-c2nc(-c3ccccc3)co2)cc1`, -20.1% [at 0.16 µM]. Consider `Cc1ccc(-c2nc(Cn3nnc(-c4nc(-c5cccc(F)c5)no4)c3C)c(C)o2)cc1`, for which the max activity is 3.99%. In the case of `Cc1ccc(C)c(-c2coc(-c3ccc(NC(=O)NCCc4ccccc4)cc3)n2)c1`, the max activity is 29.4%. As to `OC[C@H]1[C@@H](c2ccc(C#Cc3ccccc3F)cc2)[C@@H]2CN(CC3CCOCC3)CCCCN12`, the max activity is 9.11% [at 1.2 µM].

Turning to `C[C@H]1[C@H](NC(=O)/C(=N\OC(C)(C)C(=O)O)c2csc(N)n2)C(=O)N1S(=O)(=O)O`, the max activity is 14% [at 21 µM]. Under `COc1ccc2c(c1)NC1(CCN(C(=O)Cc3ccccc3C)CC1)c1cccn1-2` stands -9.29% [at 0.16 µM]; under `CCc1nc(OCC(=O)Nc2ccc(C)cc2Br)c2ccccc2n1`, -11.9% [at 2.6 µM]; under `COc1ccc(CCNc2nc(SCc3ccc(F)cc3)nc3ccccc23)cc1OC`, -14.5% [at 5 µM].

As for `CCOC(=O)C(=O)Nc1ccc(-c2nc(-c3ccccc3)co2)cc1`, the max activity was 10.7% [at 5 µM]. On to `Cc1ccc(-c2nc(Cn3nnc(-c4nc(-c5cccc(Br)c5)no4)c3C)c(C)o2)cc1`, for which the max activity was 7.23% [at 0.16 µM]. Consider `CCOc1ccc(C(=O)N2CCC(C(=O)NCCc3csc(C)n3)CC2)cc1`, for which the max activity was 13.7%. Under `Cc1ccc(C)c(-c2coc(-c3ccc(NC(=O)Cc4cccs4)cc3)n2)c1` stands 19.4%; under `O=C(CC1N=C2c3ccccc3N=C(SCc3cc(=O)n4ccccc4n3)N2C1=O)NCc1ccc(F)cc1` (stereo unspecified), 17.7% [at 2.6 µM].

In the case of `COc1ccc(CCC(=O)N2CCC3(CC2)Nc2cc(F)ccc2-n2cccc23)cc1`, the max activity is 14.7% [at 0.68 µM].

Consider `O=C(Nc1ccc(-c2nc(-c3cccc(Br)c3)co2)cc1)Nc1ccc2c(c1)OCCO2`, for which the max activity is 9.52% [at 0.16 µM]. With `Cc1ccc(-c2nc(CN3CCN(C(=O)Nc4cccc(C)c4C)CC3)c(C)o2)cc1`, the max activity was 12.5% [at 10 µM]. Turning to `COc1ccc(-c2nc(NCCN(Cc3ccco3)C3CCCC3)c3ccccc3n2)cc1`, the max activity is -27.6% [at 2.6 µM]. For `CN(CCNc1nc(-c2ccc(Cl)cc2)nc2ccccc12)C1CCCCC1` the value was -24.3% [at 2.6 µM]; for `COc1ccc(-c2nc(NCc3ccccc3)c3ccccc3n2)cc1`, 16.2%. Take `COc1ccc(CNc2nc(-c3ccc(OC)cc3)nc3ccccc23)cc1`: the max activity was -17.8% [at 10 µM].

Turning to `CCCCNc1nc(-c2ccc(OC)cc2)nc2ccccc12`, the max activity is 22.7%. For `CCCNc1nc(-c2ccc(OC)cc2)nc2ccccc12`, the max activity was -34.8% [at 0.35 µM]. As for `COc1ccc(-c2nc(NCCC(C)C)c3ccccc3n2)cc1`, the max activity was -29.2% [at 0.68 µM]. In the case of `COc1ccc(-c2nc(NCCCc3ccccc3)c3ccccc3n2)cc1`, the max activity was -17% [at 1.35 µM]. `Cc1ccc2[nH]cc(CCNC(=O)c3cc(-c4ccccn4)nc4ccccc34)c2c1`: the max activity is 11.1%.

In the case of `CCCCN(C)C(=O)Cn1c(=O)c(S(=O)(=O)c2ccccc2)cc2ccccc21`, the max activity is 11.6%. Under `Cc1ccc(-c2coc(-c3ccc(NC(=O)Nc4ccc5c(c4)OCO5)cc3)n2)c(C)c1` stands 49.1%; under `Cc1ccc(C(=O)N2CCC3(CC2)Nc2cc(F)ccc2-n2cccc23)cc1`, 6.63% [at 0.16 µM]; under `CSc1ccc(CNC(=O)COc2nc(C)nc3ccccc23)cc1`, -10.1% [at 5 µM]. With `CCOc1ccc(NC(=O)N2CCc3nc(-c4cccc(OC)c4)sc3C2)cc1`, the max activity is 6.38%.

Take `COc1ccc(-c2nc(Cn3nnc(-c4nc(-c5ccc(F)cc5)no4)c3C)c(C)o2)cc1`: the max activity was -9.56% [at 5 µM]. `COc1ccc(-c2nc(NCCc3cc(OC)ccc3OC)c3ccccc3n2)cc1`: the max activity is 10.1%. On to `COc1ccc(-c2nc(NCCc3ccccc3)c3ccccc3n2)cc1`, for which the max activity is -16% [at 10 µM].

`CCOC(=O)C1CCN(c2nc(-c3ccc(OC)cc3)nc3ccccc23)CC1`: the max activity is -8.44% [at 0.68 µM]. For the compound `Cc1nc(-c2ccc(C(=O)N3CCC(C)CC3)cc2)cs1`, the max activity is 19%.

In the case of `COc1ccc(Cl)cc1NC(=O)CN1CCC2(CC1)N=C(c1cccc(F)c1)C(=O)N2`, the max activity is 7.5% [at 5 µM]. For `CCOc1ccc(C(=O)N2CCC3(CC2)Nc2cc(OC)ccc2-n2cccc23)cc1`, the max activity is 8.9%. In the case of `COc1ccc(NC(=O)COc2nc(C)nc3ccccc23)c(OC)c1`, the max activity is 17.4% [at 0.16 µM]. Turning to `Cc1ccc(CN2CC3CN(Cc4cccc(F)c4)CC3C2)s1` (stereo unspecified), the max activity was 10.1%. Take `O=S(=O)(c1ccc(F)cc1)N1C[C@@H]2N[C@H](C1)C2c1ccc(/C=C/c2ccccc2)cc1` (stereo partly specified): the max activity is 26.3%.

As to `COc1ccc(OC)c(NC(=O)Nc2ccc(-c3nc(-c4cc(C)ccc4C)co3)cc2)c1`, the max activity is -12.9% [at 0.35 µM]. On to `Cc1nc(OCC(=O)Nc2ccccc2C(F)(F)F)c2ccccc2n1`, for which the max activity is 21.7% [at 0.16 µM]. Under `CCN1CCO[C@@H]2CN(C(=O)CC3Cc4ccccc4C3)C[C@@H]2C1` stands 43.5%; under `Cc1ccc(C)c(C(=O)Nc2ccc3c(c2)CCC(=O)N3)c1`, -6.43% [at 1.35 µM]; under `Cc1ccc(C(=O)Nc2ccc3c(c2)CCC(=O)N3)c(C)c1`, 42%. For `Cc1ccc(CC(=O)Nc2ccc3c(c2)CCC(=O)N3)cc1` the value was 7.74%; for `O=C1CCc2cc(NC(=O)c3ccc(OC(F)(F)F)cc3)ccc2N1`, -8.43% [at 0.35 µM]; for `O=C1CCc2cc(NC(=O)C(F)(F)F)ccc2N1`, -12.7% [at 2.6 µM].

Regarding `O=C1CCc2cc(NC(=O)c3ccc(C(F)(F)F)cc3)ccc2N1`, the max activity was -7.37% [at 1.35 µM].
